Screening results from PubChem BioAssay.
Sampled rows, rich in hits. Any-hit rate of the full collection: about 19%.
Marburg entry inh – qHTS for inhibitors of binding or entry into cells for Marburg Virus | Marburg virus pseudotyped entry inhibition, cell reporter | Potency, µM (doses to about 37.8 µM), for inactives: at the highest dose activity change, negative = inhibition, hits mostly inhibitors | hit rate 1.8% among 300,000; calls by dose curve; tested in HEK293 cells; also: potency is read from the fitted curve at half-maximal effect; % is scaled to controls: 0 for no effect and ±100 for the full control effect
Cycloheximide cs – Cycloheximide Counterscreen for Small Molecule Inhibitors of Shiga Toxin | cell reporter, cycloheximide protein synthesis inhibition counterscreen | max response, % | hit rate 12% among 300,000 | AID 2314, 2010; in the data active = max response mostly above about 13%, no sharp cut-off; inactive = mostly below about 14%; also: read at 38.3 µM for the half of the compounds with a filed dose; 0% is about no effect
Shiga inhibitor – A qHTS for Small Molecule Inhibitors of Shiga Toxin; Vero cells, Shiga toxin protein synthesis inhibition reporter; inhibition, % at 38.7 µM; hit rate 9.2% among 290,000; in the data active = inhibition mostly above about 28%, no sharp cut-off; inactive = mostly below about 43%; also: 0% is about no effect
Pf growth 96h – Primary qHTS for delayed death inhibitors of the malarial parasite plastid, 96 hour incubation; P. falciparum luciferase reporter growth, 96 h; Potency, µM (series often up to 28.7 µM), without a hit: at the highest dose activity change, negative = inhibition, most hits filed as inhibitors; hit rate 6.9% among 320,000; also: potency is read from the fitted curve at half-maximal effect; % is scaled to controls: 0 for no effect and ±100 for the full control effect
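Cell-based qHTS: luciferase-tagged P. falciparum in erythrocytes (2% hematocrit, 0.05% parasitemia final) incubated with compounds for 96 hours, 37 C, 5% CO2; luciferase detection reagent then added and luminescence measured.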
Lassa entry inh – qHTS for Inhibitors of binding or entry into cells for Lassa Virus | Lassa virus pseudotype entry inhibition, cell reporter | Potency, µM (top dose mostly 37.9 µM), for the others: at the top dose activity change, negative = inhibition, most hits filed as inhibitors | hit rate 1.2% among 300,000 | AID 540256, 2011; calls by dose curve; tested in HEK293 cells; also: potency is read from the fitted curve at half-maximal effect; % is scaled to controls: 0 for no effect and ±100 for the full control effect; nearly all actives have a fitted effect of over 50% in size
Pf growth 48h – Primary qHTS for delayed death inhibitors of the malarial parasite plastid, 48 hour incubation. hit rate 5.9% among 310,000. Potency, µM (highest dose often 28.7 µM), for the others: top-dose activity change, negative = inhibition, most hits filed as inhibitors. P. falciparum luciferase growth in erythrocytes, 48 h; also: potency is read from the fitted curve at half-maximal effect; % is scaled to controls: 0 for no effect and ±100 for the full control effect
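Firefly luciferase activity from engineered P. falciparum reports growth; inhibitors lower the luminescent signal. Cultures contained 2% hematocrit erythrocytes at 0.1% final parasitemia.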
An asterisk follows results filed as active; i = inactive; ? = inconclusive; . = no result shown; [ ] = another dose, or the depositor's remark. Unless noted, calls follow the shape of the dose curve; as a rule, active = well fitted inhibition curve with a large enough effect; inconclusive = small, poorly fitted or top-dose-only effect, or another doubt; inactive = no such curve, though single readings can be large or run the other way.

SMILES	Marburg entry inh	Cycloheximide cs	Shiga inhibitor	Pf growth 96h	Lassa entry inh	Pf growth 48h
CC(C)c1nc2cc(C(=O)N3CCN(c4cnccn4)CC3)ccc2o1	8%	27*	51	12µM*	15%	6%
COc1ccccc1C(=O)NC(=S)Nc1ccccc1N1CCCC1	.	28*	31	3.7µM*	.	24%
CCN(CC)C(=O)Cn1cc(S(=O)(=O)CC(=O)NCc2ccccc2)c2ccccc21	18%	3	11	-21%	1%	-18%
COc1ccc(-c2cc(C(F)(F)F)n3ncc(C(=O)N4CCCCC4c4cccnc4)c3n2)cc1 (configuration not stated)	?	9	24	-12%	?	2.9µM*
CCCCCC(CC(=O)NO)C(=O)NC(C(=O)N1CCCC1CO)C(C)C (configuration not stated)	.	.	.	2.9µM*	.	3.3µM*
O=C(CCc1ccccn1)NC1CCCc2c1cnn2-c1ccc(F)cc1F (configuration not stated)	.	-2	0	32%	.	-15%
CCC1CCCCN1C(=O)COC(=O)c1cc2ccccc2cc1O (configuration not stated)	0%	50*	80*	-8%	2%	.
CCSc1nc2ccccc2n1S(=O)(=O)c1ccccc1	.	-2	24	?	.	.
C(=C\c1ccc(/C=C/c2ccccc2)nn1)/c1ccccc1	.	2	-2	-2%	.	3%
CC1CN(C(=O)Nc2ccc(C(=O)NCCc3ccccc3Cl)cc2)c2ccccc2S1 (configuration not stated)	3%[46.1 µM]	.	.	.	?	.
CCC(C)NC(=O)CSc1nc(-c2cccs2)cc(C(F)(F)F)n1 (configuration not stated)	-24%	8	23	5.2µM*	-8%	.
Cc1cc(NCc2ccccc2)nc2ccccc12	?	15	19	17%	-6%	?
COc1cc(C2c3c(-c4ccccc4O)n[nH]c3C(=O)N2Cc2ccco2)cc(OC)c1OC (configuration not stated)	.	-1	17	7.4µM*	.	12µM*
Cc1ccc(OCC(=O)N2CCc3ccccc3C2)cc1	.	12	22	i	.	-22%
O=C(CCc1nnc(CCCc2ccccc2)o1)NCCc1ccco1	.	43*	74*	9.3µM*	.	21%
CCCc1cc(C(=O)NC(C)C2CCCO2)cs1 (configuration not stated)	.	40*	71*	22%	.	112%
O=S(=O)(c1ccc(Br)cc1)c1nc(-c2ccco2)oc1SCc1ccccc1F	4%[46.1 µM]	.	.	.	8%[46.1 µM]	.
COc1ccc(O)c(C(=O)c2cc(C#N)c(=O)n(-c3c(C)n(C)n(-c4ccccc4)c3=O)c2)c1	-22%	22*	-6	9.3µM*	?	?
S=C(NCCCN1CCOCC1)Nc1cccc(Cl)c1	-1%	-4	-9	45%	13µM*	0%
CCCC1CC(C)(c2csc(Nc3ccc(OCC)cc3)n2)OC1=O (configuration not stated)	.	20*	60*	?	.	?
Cc1ccc(NC(=O)C(C)n2nnc3sc4c(c3c2=O)CCCC4)cc1Cl (configuration not stated)	0%[46.1 µM]	.	.	.	?	.
COC(=O)c1cc(NC(=O)Cc2coc3cc(OC)ccc23)cc(C(=O)OC)c1	?	1	8	?	-7%	?
COc1cc(CCC(=O)Nc2cc(Cl)ccc2N2CCN(C)CC2)cc(OC)c1OC	-24%	3	3	.	3%	12µM*
O=C(O)c1ccc(N2C(=O)CSC2c2cccc([N+](=O)[O-])c2)cc1 (configuration not stated)	.	0	2	-6%	.	44%
c1ccc(OCCn2c(-c3ccco3)nc3ccccc32)cc1	-24%	20*	70*	18%	1%	?
Cc1ccccc1OCC(=O)OCC(=O)Nc1ccc2c(c1)OCCO2	.	.	.	23%	.	-12%
CCOc1ccc2c(C)cc(=O)oc2c1OCC	12%	14	-9	39%	-3%	?
CCCNC(=O)c1ccc(N2CCC3(CC2)CC(c2ccccc2)=NO3)c(NC(=O)c2ccc(Br)cc2)c1	.	-2	-4	1.9µM*	.	?
O=C(Nc1ccccc1)c1ccc(NCC2CCCO2)c(S(=O)(=O)N2CCOCC2)c1 (configuration not stated)	13%[46.1 µM]	5	32	-29%	-2%	?
C=CCc1c(C)nc(SCCC)[nH]c1=O	?	-6	-15	?	-5%	8%
